This is a sample that favours compounds with a hit; in the whole collection about 12% have one here.
Sfp PPTase inh: inhibitors of Bacillus subtilis Sfp phosphopantetheinyl transferase | Q9F4F7 | hit rate 3.5% among 310,000 | Biochemical Sfp PPTase activity, qHTS | Potency, µM, for inactives: largest response in the series, negative = inhibition, most hits filed as inhibitors;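 note: the enzyme is Sfp with the accession as filed and its product quenches rhodamine fluorescence; 0% = enzyme reaction without inhibitor and -100% = no enzyme wells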
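With Hepes-Na pH 7.6 buffer containing 10 mM MgCl2, Sfp (15 nM) modified BHQ-2-YbbR (12.5 uM) using rhodamine-CoA (5 uM). Two reads 30 minutes apart at 525/598 nm yielded each well's rate.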
HP1b binding inh: HP1-beta chromodomain-methylated histone interaction inhibition; P83916; AlphaScreen HP1-beta / biotin-H3K9me3 peptide binding; Potency, µM (series often up to 114 µM), for inactives: at the top dose activity change, negative = inhibition, usual class: inhibitors; hit rate 0.56% among 390,000; note: nearly all actives have a fitted effect of over 70% in size
Target sequence (P83916 whole entry, looked up): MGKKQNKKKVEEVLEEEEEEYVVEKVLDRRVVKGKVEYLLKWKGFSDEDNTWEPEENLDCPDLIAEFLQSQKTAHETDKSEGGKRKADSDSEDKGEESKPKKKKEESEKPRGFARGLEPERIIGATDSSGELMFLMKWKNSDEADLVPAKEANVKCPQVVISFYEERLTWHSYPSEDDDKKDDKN
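AlphaScreen: HP1-beta (50 nM) preformed 30 min with biotin-H3(1-18)K9me3 peptide (50 nM) in PBS pH 7.4, 0.01% Tween-20. Compound added for 30 min at RT, then streptavidin donor/nickel chelate acceptor beads (10 ug/mL) for 30 min.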
BAZ2B block: inhibitors of human BAZ2B bromodomain; Q9UIF8; AlphaScreen BAZ2B-H3K14Ac peptide displacement; Potency, µM (doses to about 114 µM), without a hit: at the top dose activity change, negative = inhibition, hits mostly inhibitors; hit rate 4.4% among 360,000; AID 504333; note: % is set by controls: 0 for no effect and ±100 for the full control effect; nearly all actives have a fitted effect of over 60% in size
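In this displacement format the biotinylated H3(5-23) peptide acetylated at Lys14 serves as ligand at 50 nM, with BAZ2B at 50 nM in PBS pH 7.4 containing 0.01% Tween-20. Donor and acceptor beads are 10 ug/mL final.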
G9a block: G9a (human) methyltransferase inhibition | Q96KQ7 | G9a H3K9 monomethylation, AlphaScreen, 2 h | Potency, µM (series often up to 102 µM), for the others: at the top dose activity, negative = inhibition, hits mostly inhibitors | hit rate 8.8% among 350,000 | AID 504332; note: % is set by controls: 0 for no effect and ±100 for the full control effect; nearly all actives have a fitted effect of over 75% in size
Target sequence (Q96KQ7 913-1193 limits assumed): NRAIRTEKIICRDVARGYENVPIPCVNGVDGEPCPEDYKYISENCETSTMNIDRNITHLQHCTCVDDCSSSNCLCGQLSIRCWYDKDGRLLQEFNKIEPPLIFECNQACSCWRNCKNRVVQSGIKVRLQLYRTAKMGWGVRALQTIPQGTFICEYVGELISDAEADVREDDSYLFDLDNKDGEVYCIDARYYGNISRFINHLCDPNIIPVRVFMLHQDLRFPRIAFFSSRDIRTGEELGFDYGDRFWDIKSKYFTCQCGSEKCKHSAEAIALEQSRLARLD
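G9a (20 nM) was preincubated 15 min with compound, then reacted 2 h at room temperature with 500 nM biotin-H3K9 peptide and 20 µM SAM. Monomethyl-H3K9 detected by AlphaScreen using anti-H3K9me1 antibody.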
JMJD2A Tudor: JMJD2A Tudor domain (human) inhibition; O75164; AID 504339; AlphaScreen JMJD2A-Tudor / H3K4me3 peptide binding; Potency, µM (series often up to 114 µM), inactives show top-dose activity change, negative = inhibition, usual class: inhibitors; hit rate 4.4% among 390,000; note: % is set by controls: 0 for no effect and ±100 for the full control effect; nearly all actives have a fitted effect of over 50% in size
L3MBTL1 inh: L3MBTL1 (human) inhibition; AlphaScreen L3MBTL1–H3K9me1 peptide binding; Potency, µM (titrated, usually from 57.1 µM), without a hit: at the highest dose activity, negative = inhibition, actives largely listed as inhibitors; hit rate 0.66% among 230,000; note: % is set by controls: 0 for no effect and ±100 for the full control effect; nearly all actives have a fitted effect of over 60% in size
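Displacement of a biotinylated histone H3(1-15) peptide monomethylated at Lys9 (75 nM) from L3MBTL1 (50 nM) was measured by AlphaScreen after a 30 min room-temperature compound incubation; cefsulodin titration served as intraplate control.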
An asterisk follows results filed as active; ? = inconclusive; · = no result given; [ ] = another dose, or the depositor's remark. Calls come from the whole dose curve; as a rule, active = well fitted curve in the direction sought with a large enough effect; inconclusive = small, poorly fitted or top-dose-only effect, or another doubt; inactive = no such curve, though single readings can be large; an effect the other way counts as inactive or inconclusive. Potency is the fitted concentration of half-maximal effect.

SMILES	Sfp PPTase inh	HP1b binding inh	BAZ2B block	G9a block	JMJD2A Tudor	L3MBTL1 inh
CCCC(=O)NC(c1ccc(Cl)cc1)c1ccc2cccnc2c1O (stereo not given)	21%	52%	-7%	32%	-13%	-4%
CCOC(=O)C1=CC[C@H]2c3c(c4ccccc4n3C)C(=O)C1N2Cc1ccccc1	·	62%	·	·	-26%	-14%
OC[C@H]1O[C@@H](O[C@@H]2[C@@H](CO)O[C@](O)(CO)[C@H]2O)[C@H](O)[C@@H](O)[C@H]1O	16%	·	·	·	·	·
Cc1ccc(Cl)c(NC(=O)COC(=O)CNS(=O)(=O)/C=C/c2ccccc2)c1Cl	50µM*	27%	-6%	?	-12%	-1%
Cc1ccc2c(c1)C1C=CCC1C(C(=O)O)N2 (stereo not given)	?	·	6.3µM*	4µM*	·	3.2µM*
COc1ccc(C(=S)N2CCN(c3ccccc3C)CC2)cc1	?	-10%	-28%	8.9µM*	-30%	·
O=C(Nc1ccc(Cl)c(C(F)(F)F)c1)NC1CC2CCCC(C1)N2C1CC1 (stereo not given)	·	8%	·	·	-3%	·
CCC[C@H](CN[C@@H](CNC)[C@H](C)CC)NCCc1cc(C(F)(F)F)cc(C(F)(F)F)c1	20%	39%	-9%	-5%	-23%	4%
O=C(CN1C(=O)S/C(=C\c2ccccc2)C1=O)NCCCn1ccnc1	-23%	30%	?	35µM*	?	·
COC(=O)c1c(-c2ccc(Cl)cc2)noc1N1CCN(c2cccc(C)c2C)CC1	·	45%[57 µM]	18%	8%[59 µM]	10%	·
Cc1cc(C(=O)CSc2nc3ccc(Cl)cc3[nH]2)c(C)n1CC1CCCO1 (stereo not given)	-1%	-24%	?	45µM*	?	·
CC(=O)Nc1cccc(C2=CC(c3ccco3)n3ncnc3N2)c1 (stereo not given)	-22%	·	·	?	·	-5%
CCS(=O)(=O)NCc1cn2c(C)csc2n1	14%	14%	7%	1%[59 µM]	-17%	1%
N/C(CC(=O)NC1CCCCC1)=N\OCC(=O)Nc1ccc(Cl)c(Cl)c1	5%	25%	-3%	6%[12.7 µM]	-11%	·
Cc1ccc(-n2c(=O)c3c(C)c(C(=O)N(C)C)sc3n(CC(=O)C(C)(C)C)c2=O)cc1C	·	36%	-1%	5%[59 µM]	-26%	·
O=c1[nH]nc(Cc2ccccc2)c2ccccc12	9%	20%	7%	-4%[59 µM]	-4%	·
CC(C)CC(=O)OCc1cn(-c2ccccc2)nn1	6%	28%	-4%	·	37%	4%
O=C1CCCCC1Sc1nnc(Cc2cccs2)n1CCc1ccccc1 (stereo not given)	-14%	-23%	-8%	-25%[59 µM]	79µM*	-9%
O=C(Nc1nc2ccccc2s1)c1ccc(N2CCCCC2)c([N+](=O)[O-])c1	-27%	-26%	10µM*	?	?	-22%
O=C1CSC(=Nc2ccc(Cl)cc2)N1Cc1cccnc1	-2%	32%	-9%	1%	6%	-13%
C=CCOC1=CS(=O)(=O)N(Cc2ccc(Br)cc2)c2ccc(Br)cc21	·	36%	·	·	-19%	6%
CCNC(=S)N1CCN(c2nc(-c3ccc(F)cc3)cs2)CC1	5%	1%	-34%	22%	-27%	·
O=C(Nc1ccc(F)cc1)C1CC(=O)n2ncnc2N1 (stereo not given)	21%	7%	-1%	-1%	-7%	9%
Cc1ccc(CN(C(=O)COc2ccc(Cl)c(C)c2)C2CCS(=O)(=O)C2)o1 (stereo not given)	·	-15%	?	-44%[59 µM]	?	·
CN(C)CCN(Cc1cc2cc3c(cc2[nH]c1=O)OCO3)C(=S)NCc1ccco1	6%	57%	-2%	·	9%	3%
SMILES	Sfp PPTase inh	HP1b binding inh	BAZ2B block	G9a block	JMJD2A Tudor	L3MBTL1 inh
COc1ccc(Cl)cc1NC(=O)C(C)N1CCN(C/C=C/c2ccccc2)CC1 (stereo not given)	?	13µM*	50µM*	?	3.5µM*	·
O=C(NC(c1ccccc1)C(Cl)Cl)c1ccccc1 (stereo not given)	10%	23%	-4%	13%[59 µM]	0%	-4%
COc1ccccc1C1=NNC(=Nc2cccc(S(=O)(=O)N(C)C)c2)SC1	-93%	?	?	16µM*	-21%	?
COc1ccccc1Nc1nc(N)nc(CN2CCN(Cc3ccc4c(c3)OCO4)CC2)n1	?	21%	?	17%[12.7 µM]	-18%	11%
COc1ccc(-n2c(O)c(C=Nc3ccccc3)c3ccccc3c2=O)cc1OC	-1%	21%	-2%	2%	-10%	-2%
CCOc1ccc(-n2ccnc(SCC(=O)Nc3cccc(OC)c3)c2=O)cc1	·	-9%	?	-30%[2.33 µM]	-3%	-23%
COc1ccc(NCc2cc3cc(OC)ccc3[nH]c2=O)cc1	-3%	?	-12%	?	?	-10%
OC(COC(c1ccc(F)cc1)c1ccc(F)cc1)CN1CCCC(C(F)(F)F)C1 (stereo not given)	-24%	?	50µM*	11µM*	3.5µM*	·
O=C(CN1C(=O)/C(=C\c2ccco2)SC1=S)Nc1ccc(O)cc1C(=O)O	56µM*	22%	40µM*	-3%[0.0925 µM]	5%	·
CCCCC/C=C\C/C=C\C/C=C\C/C=C\CCCCCC(N)=O	-12%	·	·	·	·	·
O=C1NC(c2ccccc2)C(C(=O)c2cccs2)=C1O (stereo not given)	2%	-1%	-36%	?	25µM*	·
COc1ccccc1NC(=S)NC(C)=O	14%	10%	-30%	-28%	-12%	3%[11.4 µM]
COc1ccccc1C(c1nnnn1C(C)(C)C)N1CCCCCC1 (stereo not given)	-5%	42%	-31%	25µM*	-13%	1%
COc1ccccc1CN1CCC2(CC1)CCN(S(C)(=O)=O)CC2	16%	·	·	-2%[12.7 µM]	·	·
O=[N+]([O-])c1ccc(-c2cnc(NO)nc2)cc1	56µM*	38%	5%	7.9µM*	?	0%
O=C(c1cccc(F)c1)N1CCC2(CC1)CN(c1ncccn1)C2	-8%	·	·	12%[12.7 µM]	·	·
CCc1ccccc1NC(=O)C1CCN(C(=O)N2CC(C)Oc3ccc(Cl)cc32)CC1 (stereo not given)	·	?	-31%	?	?	·
CC(C)(C)NC(=S)N/N=C\c1ccc(-c2ccc([N+](=O)[O-])cc2)o1	32µM*	-13%	?	-11%[59 µM]	?	-8%
Cc1nonc1CN(C)C(=O)CC1C(=O)NCCN1Cc1cccc(C(F)(F)F)c1 (stereo not given)	-25%	44%	-8%	50µM*	-16%	7%
C/C(=N\N=C(c1ccccc1)c1ccccc1)c1cccs1	-7%	11%	?	24%[59 µM]	-9%	-4%
CN(C)c1ccc(C2CC(=O)C=C(Nc3ccccc3N)C2)cc1 (stereo not given)	4%	-6%	45µM*	·	?	?
COc1ccc(-c2nc3ccc(NC(C)=O)cc3c(=O)n2Cc2cccc(Cl)c2)cc1COc1ccc(NC(C)=O)cc1	·	-5%	·	·	79µM*	·
Cc1ccc(S(=O)(=O)SC/C=C/CSS(=O)(=O)c2ccc(C)cc2)cc1	·	?	·	·	3.2µM*	·
CC1C2(C)OCC(C#N)(C(=N)O2)C1(C#N)C#N (stereo not given)	-3%	·	1%	45µM*	·	1%
